Source: PubChem BioAssay
VDR inh = vitamin D3 receptor (human) inhibition; P11473; VDR-SRC2-3 peptide fluorescence polarization, 2 h; Potency, µM, inactives show max response, negative = inhibition, usual class: inhibitors; hit rate 0.93% among 400,000; further: on the % scale 0 is the no-effect control and ±100 the full control effect
Target sequence (P11473 whole entry, looked up): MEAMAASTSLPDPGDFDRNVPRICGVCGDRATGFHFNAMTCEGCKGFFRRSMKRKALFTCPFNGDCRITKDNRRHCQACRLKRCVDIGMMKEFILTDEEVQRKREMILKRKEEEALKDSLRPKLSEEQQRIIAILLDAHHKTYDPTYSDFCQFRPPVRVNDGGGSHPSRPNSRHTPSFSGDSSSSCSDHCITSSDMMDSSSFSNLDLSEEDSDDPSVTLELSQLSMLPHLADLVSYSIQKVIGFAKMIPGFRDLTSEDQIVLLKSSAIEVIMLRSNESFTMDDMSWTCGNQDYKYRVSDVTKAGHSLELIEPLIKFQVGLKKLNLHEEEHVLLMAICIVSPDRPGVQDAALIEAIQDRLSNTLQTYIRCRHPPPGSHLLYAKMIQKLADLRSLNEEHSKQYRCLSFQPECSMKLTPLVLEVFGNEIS
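FP read-out; VDR + SRC2-3 coactivator peptide; 23 nl compound by pintool; 2 h RT incubation; reagents held at 4 deg C, protected from light.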
Glioma ERSR ind = induces the endoplasmic reticulum stress response in human glioma cells; U87-MG GRP78 promoter luciferase reporter, 16 h; Potency, µM, for inactives: at the top dose activation, hits mostly activators; hit rate 0.02% among 420,000; further: series mostly up to about 76 µM; % of control where 0% means no effect; nearly all actives have a fitted effect of over 35% in size
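Stably transfected U87-MG human glioma cells carrying a GRP78-based luminescent sensor were seeded at 1000 cells/well, pin-dosed with compounds and incubated 16 h. Luciferase reagent was then added, and end-point luminescence was read after 10 min at room temperature.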
G9a inh = blocks human histone lysine methyltransferase G9a; Potency, µM (series often up to 102 µM), without a hit: top-dose activity, negative = inhibition, actives largely listed as inhibitors; Q96KQ7; G9a H3K9 monomethylation, AlphaScreen, 2 h; AID 504332; hit rate 8.8% among 350,000; further: on the % scale 0 is the no-effect control and ±100 the full control effect; nearly all actives have a fitted effect of over 75% in size
Target sequence (Q96KQ7 913-1193 limits assumed): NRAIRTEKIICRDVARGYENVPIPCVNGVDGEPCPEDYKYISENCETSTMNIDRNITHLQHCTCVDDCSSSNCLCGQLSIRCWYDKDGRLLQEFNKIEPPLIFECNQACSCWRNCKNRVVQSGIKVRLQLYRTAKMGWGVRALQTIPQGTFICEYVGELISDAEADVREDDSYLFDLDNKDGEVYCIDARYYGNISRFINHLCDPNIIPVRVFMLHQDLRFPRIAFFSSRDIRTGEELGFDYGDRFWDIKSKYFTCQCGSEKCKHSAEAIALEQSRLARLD
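Methyltransferase reactions run at room temperature for 2 h (20 nM enzyme, 500 nM biotin-H3K9 peptide, 20 uM SAM) after a 15 min compound preincubation; product detected by AlphaScreen beads and anti-H3K9me1 antibody.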
ALOX12 inh = blocks human arachidonate 12S-lipoxygenase | purified 12hLO, xylenol orange hydroperoxide absorbance | Potency, µM (titrated, usually from 108 µM), for inactives: at the top dose activity change, negative = inhibition, actives largely listed as inhibitors | AID 1671190 | hit rate 1.1% among 580,000; further: on the % scale 0 is the no-effect control and ±100 the full control effect
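Hydroperoxide product was detected by ferrous iron/xylenol orange as the 573 to 405 nm absorbance ratio. Arachidonic acid at 40 uM (final) was turned over for 30 min at room temperature by 150 nM human 12hLO, pH 7.0 Hepes buffer, after 15 min compound preincubation.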
Sfp inh = inhibitors of Bacillus subtilis Sfp phosphopantetheinyl transferase; AID 1490; Q9F4F7; Potency, µM, inactives show largest response in the series, negative = inhibition, usual class: inhibitors; hit rate 3.5% among 310,000; Biochemical Sfp PPTase activity, qHTS;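 further: the enzyme is Sfp with the accession as filed and its product quenches rhodamine fluorescence; 0% = enzyme reaction without inhibitor and -100% = no enzyme wells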
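After 15 min at room temperature with compound, 15 nM Sfp received 5 uM rhodamine-CoA plus 12.5 uM BHQ-2-ybbR (50 mM Hepes pH 7.6, 10 mM MgCl2). Rate came from the fluorescence difference over 30 min, ex 525/em 598 nm.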
Active calls of the source: *; ? = inconclusive; / = not tested or not shown; [ ] = remark or other dose. Only a selection was taken, and hits are over-represented in it overall. The call rests on the fitted dose curve; in most records, active means well fitted curve in the direction sought with a large enough effect; inconclusive means small, poorly fitted or top-dose-only effect, or another doubt; inactive means no such curve, though single readings can be large; an effect the other way counts as inactive or inconclusive. Potency means the concentration at half of the fitted maximal effect.

SMILES	VDR inh	Glioma ERSR ind	G9a inh	ALOX12 inh	Sfp inh
CCN1CCN(c2ccc(S(=O)(=O)N3CCOCC3)cc2NC(=O)/C=C/c2cccc(OC)c2OC)CC1	-2%	-2%	28µM*	?	/
CCc1ccc(C2CC(c3ccccc3)n3ncnc3N2)cc1 (centres undefined)	-19%	-1%	79µM*	12%	1%
COc1ccc(-c2c(C)c3cc(OS(=O)(=O)c4ccc(F)cc4)ccc3oc2=O)cc1	/	/	/	-12%	/
NNc1nc2c(F)cc(F)cc2s1	0%	0%	?	40µM*	-20%
Cc1ccc(NC(=O)CSc2nnc(-c3ccco3)c(-c3ccco3)n2)cc1	?	-4%	?	?	8.9µM*
CCCCCCCCCCCCCCCC[N+](C)(C)CCN(Cc1ccc(OC)cc1)c1ncccn1	18%	-11%	-33%[59 µM]	?	14µM*
CCCCn1c(N)c(N(CCOC)C(=O)C2CCN(C(=O)c3ccc(F)cc3)CC2)c(=O)[nH]c1=O	?	-5%	-29%	-1%	/
Cc1ccc2c(c1)NC(=O)C(CC(=O)N(C)Cc1ccccc1)O2 (centres undefined)	0%	-1%	50µM*	?	?
O=C(C[n+]1cc(-c2ccccc2)n2c1CCC2)Nc1nc(-c2ccccc2)cs1	-3%	-1%	?	-29%	56µM*
S=C(NNc1ccc2ccccc2c1)NC1CCCCC1	?	13%	11µM*	?	7%
C=CCNC(=S)NNC(=O)c1ccco1	-3%	-3%	-23%	36%	4%
OCc1ccc(CN2C[C@H](O)C[C@H]2c2nc(-c3ccc(F)cc3)no2)o1	/	/	/	25µM*	/
CCC(=O)Nc1ccccc1C(C)(C)C	/	/	/	0%	/
O=C1c2ccccc2C(=O)C1(CO)c1ccccc1	-15%	3%	45µM*	-17%	14%
Cc1ccccc1-n1nnnc1SCC(=O)c1ccc(Br)s1	/	/	/	25µM*	/
Cc1cccc(C)c1NC(=O)CCCSc1nnc(N)s1	-8%	-3%	50µM*	-1%	1%
CCCC12CN(C(=O)c3ccccc3)CC(C)(CN(C(=O)c3ccccc3)C1)C2=O	/	/	/	2%	/
CCC(CC)C1C(C#N)=C(N)SC(N)=C1C#N	2%	-4%	?	-14%	10%
Cc1cccc(C)c1NC(=O)CSc1nnc(-c2ccncc2)n1Cc1ccco1	-7%	-3%	9%[59 µM]	5%	-8%
Cc1ncc(CO)c2c1Oc1nc(-c3ccc(Cl)cc3)nc(SCC(=O)N3CCCCC3)c1C2	-9%	-1%	?	2%	/
CNc1cc(C)nc2c(-c3ccc(OC)c(OC)c3)c(C)nn12	/	/	/	-1%	/
O=C(CN1CCc2ccccc2C1)N1CCN(S(=O)(=O)c2ccccc2)CC1	-12%	1%	?	?	17%
COc1ccccc1N1CC(C(=O)Nc2nnc(SCc3ccccn3)s2)CC1=O (centres undefined)	0%	-5%	?	-3%	-14%
Cc1cccc(Nc2nc(N)nc(CN3CCN(C)CC3)n2)c1	-7%	-3%	12%[12.7 µM]	9%	1%
COCc1n[nH]c(=S)n1-c1cccc2ccccc12	-8%	0%	16µM*	?	-18%
SMILES	VDR inh	Glioma ERSR ind	G9a inh	ALOX12 inh	Sfp inh
CCCCCC(=O)Nc1nc(C)c(-c2csc(Nc3ccc(Cl)cc3)n2)s1	-8%	-1%	41%[0.501 µM]	?	4%
Cc1cc(S(=O)(=O)NCC(C)O)c(C)cc1Cl (centres undefined)	/	/	/	-3%	/
O=C(NC(=S)Nc1ccc(N2CCCCC2)c(Cl)c1)c1ccc2c(c1)OCCO2	-24%	-2%	-43%[12.7 µM]	22µM*	11%
CC(=O)/C=C/C1C(C)=CCC(C)C1(C)C (centres undefined)	/	/	/	-17%[176 µM]	/
O=C1OC(c2cccs2)=N/C1=C\c1ccc(-c2cccc(Cl)c2)o1	-25%	-8%	35µM*	?	79µM*
Cc1ccc(CN2CCN(CC(=O)Nc3cccc4nsnc34)CC2)o1	/	/	/	-12%	/
C=C(C)COc1ccc2c(CC)cc(=O)oc2c1	?	-3%	145%	-5%	56µM*
O=[N+]([O-])c1cccc(-c2ccc(CN3CCN(c4ccccc4)CC3)o2)c1	-9%	-3%	40µM*	7.1µM*	?
COc1cccc(CCC(=O)Nc2ccc(-c3nnc4n3CCCC4)cc2)c1	/	/	/	46%	/
N#Cc1ccc(Cn2c(CN3CCCCC3)nc3scc(-c4cccs4)c3c2=O)cc1	/	/	/	-3%	/
Cc1ccccc1OCC(O)CN (centres undefined)	7%	-6%	?	-4%	6%
COc1ccc(C(=O)NC(=S)Nc2ccc(S(=O)(=O)Nc3cc(C)on3)cc2)cc1OC	-11%	-2%	4%[59 µM]	?	15%
OCC(O)COc1cccc2ccccc12 (centres undefined)	0%	-1%	15%[59 µM]	-12%	-9%
CC(=O)c1ccc(S(=O)(=O)Nc2ccc(N3CCOCC3)cc2)cc1	2%	-2%	28µM*	?	-1%
Cc1ccc(Cn2c(C3CCN(C(=O)c4cccc(C)c4)CC3)n[nH]c2=O)cc1	/	/	/	-1%	/
COc1ccc(N2CCN(c3ncnc4c3[nH]c3ccccc34)CC2)cc1	8%	-4%	13µM*	-6%	-12%
Cc1ccccc1NC(=S)Nc1ccccc1	-4%	-2%	-5%[0.501 µM]	0%	9%
CSc1nsc(SCC(=O)Nc2ccc(NC(C)=O)cc2)n1	-14%	5%	17%	-8%	-5%
O=S1(=O)c2cccc3cccc(c23)N1CCCN1CCN(c2ccc(F)cc2)CC1	0%	-6%	0%[12.7 µM]	0%	16%
COc1ccc(-c2cc3ccccc3n2CC(O)CNCCO)cc1 (centres undefined)	1%	-2%	35µM*	?	-19%
CCn1c(CSc2n[nH]c(N)n2)nc2cc(C(=O)O)ccc21	?	-2%	40µM*	-2%	79µM*
CN(C)c1ccc(NS(=O)(=O)c2ccc(Cl)cc2)cc1	-14%	3%	3.5µM*	?	-5%
Cc1ccc(Cn2c(=N)n(CC(=O)c3ccc([N+](=O)[O-])cc3)c3ccccc32)cc1	-20%	-4%	50µM*	?	35µM*
O=C(Nc1cccc2c1CCCC2)c1ccc(S(=O)(=O)NC2CC2)cc1	/	/	/	-8%	/
COc1ccc(CN2C[C@@H]3C(=O)N(CCc4ccccc4)C(=O)[C@@H]3C2)c(OC)c1	/	/	/	2%	/
SMILES	VDR inh	Glioma ERSR ind	G9a inh	ALOX12 inh	Sfp inh
CN1CCN(CC(=O)Nc2ccccc2Oc2ccccc2)CC1	-26%	-3%	/	0%	0%
CC1CCCCC1NC(=O)CNC(=O)c1cccs1 (centres undefined)	7%	-5%	14µM*	19%	/
CC(=O)OCC[n+]1c(C)n(-c2ccccc2)c2ccc(Cl)cc21	4%	-4%	50µM*	?	4%
CCOC(=O)CSC1=C(C#N)C(c2ccccc2F)C(C(C)=O)=C(C)N1 (centres undefined)	-6%	-4%	?	0%	63µM*
O=C(O)c1cccnc1SC1CC(=O)N(c2cccc3ccccc23)C1=O (centres undefined)	/	/	?	/	16%
COc1nccnc1NS(=O)(=O)c1ccc(NC(=S)NC(=O)c2ccccc2F)cc1	-10%	-1%	?	45µM*	-23%
O=C(Nc1cccc(OCC2CCCO2)c1)C1CCN(C(=O)C2CC2)CC1 (centres undefined)	/	/	/	7%	/
